# Bioassay records (PubChem BioAssay)
# PPC-1+TRAIL kill: compounds killing PPC-1 cancer cells with TRAIL present, primary screen, TRAIL potentiator project, ATPLite luminescence, uHTS | PPC-1 cells + TRAIL, ATPLite viability luminescence | cell killing (% activity), % at 4 µM or 5 µM | 0.41% of 220,000 active | AID 1443, 2008;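 active means cell killing above 50% in the first pass at 4 µM, then a duplicate retest at 5 µM averaging 50% or more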;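 further: plate controls were cells with TRAIL plus DMSO for no effect and medium-only wells lacking cells for full effect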
# SENP6 inh: SENP6 protease inhibitors, primary screen, biochemical, luminescence, uHTS. Sentrin-specific protease 6 (Homo sapiens), Q9GZR1. Recombinant SENP6 catalytic domain, aminoluciferin luminescence. 1.8% of 330,000 active. inhibition, % at 10 µM;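 active means inhibition above about 50% at the single tested dose, limit read from the data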;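 further: plate controls were DMSO wells with enzyme for no effect and DMSO wells lacking enzyme for full effect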
# SENP8 block-1: human SENP8 protease inhibitors, primary screen, biochemical, fluorescence, Nedd8 protein substrate, uHTS; inhibition, % at 20 µM; 0.64% of 360,000 active; AID 602440, 2012; recombinant SENP8; Sentrin-specific protease 8 (Homo sapiens), Q96LD8; in the data active means inhibition mostly above about 40%, no sharp cut-off; inactive means mostly below about 27%
# Target sequence (Q96LD8 whole entry, looked up): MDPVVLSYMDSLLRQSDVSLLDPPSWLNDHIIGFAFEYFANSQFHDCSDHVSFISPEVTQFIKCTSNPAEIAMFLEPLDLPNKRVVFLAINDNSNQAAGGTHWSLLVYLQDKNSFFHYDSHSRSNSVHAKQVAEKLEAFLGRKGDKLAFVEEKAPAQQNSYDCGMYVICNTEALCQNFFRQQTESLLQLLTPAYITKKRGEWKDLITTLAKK
# SENP7 inh: SENP7 protease inhibitors, primary screen, biochemical, luminescence, uHTS. 1.5% of 330,000 active. inhibition, % at 5 µM. Sentrin-specific protease 7 (Homo sapiens), Q9BQF6. recombinant SENP7, Z-RLRGG-aminoluciferin luminescence, 40 min;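 active means inhibition above about 50% at the single test dose, limit read from the data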;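 further: plate controls were DMSO with enzyme for no effect and no enzyme buffer wells for full effect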
# Target sequence (Q9BQF6 706-1050 limits assumed): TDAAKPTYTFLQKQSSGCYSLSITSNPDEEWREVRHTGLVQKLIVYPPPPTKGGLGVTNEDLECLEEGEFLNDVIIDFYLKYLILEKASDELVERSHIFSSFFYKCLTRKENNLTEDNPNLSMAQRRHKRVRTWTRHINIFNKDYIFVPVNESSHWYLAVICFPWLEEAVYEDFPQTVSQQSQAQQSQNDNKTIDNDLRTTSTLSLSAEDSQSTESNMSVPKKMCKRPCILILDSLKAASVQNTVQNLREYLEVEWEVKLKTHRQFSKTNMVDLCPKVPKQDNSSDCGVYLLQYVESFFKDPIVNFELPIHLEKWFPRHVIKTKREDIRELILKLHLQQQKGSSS
# TRAIL sens C8: viability loss with TRAIL in NB7+C8 cells, primary screen, TRAIL sensitizer project, cell-based, ATPlite luminescence. inhibition (viability loss, TRAIL sensitization), % at 10 µM. 1% of 360,000 active. AID 624354, 2012;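 active means compounds causing at least 50% loss of cell viability in the single-dose screen, relative to plate controls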
# SENP8 block-2: SENP8 protease inhibitors, primary screen, biochemical, luminescence. purified SENP8, Z-RLRGG-aminoluciferin cleavage. Sentrin-specific protease 8 (Homo sapiens), Q96LD8. inhibition, % at 10 µM. 1.2% of 330,000 active; in the data active means inhibition above about 50%
# SENP8 conf: human SENP8 protease inhibitors, confirmation, biochemical, Nedd8 protein substrate, single concentration; shares compounds with SENP8 block-1; purified SENP8, Nedd8-AMC/pro-Nedd8 cleavage fluorescence, 30 min; 15% of 1,400 active; inhibition, % at 25 µM; in the data active means inhibition mostly above about 39%, no sharp cut-off; inactive means mostly below about 34%
# Starred values were filed as active, the others as inactive; · = no result shown. Compounds with a hit are over-represented: about 3% of the library has one in this group of screens.
SMILES,PPC-1+TRAIL kill,SENP6 inh,SENP8 block-1,SENP7 inh,TRAIL sens C8,SENP8 block-2,SENP8 conf
Cc1ccc(-c2noc(CC(=O)c3ccc([N+](=O)[O-])cc3)n2)cc1,·,·,12,·,3,·,·
CCN(CC)S(=O)(=O)c1cccc(C(=O)NCCCn2ccnc2)c1,2,3,42*,-4,35,0,17
CN(C)c1ccc(NC(=S)NC(=O)/C=C/c2ccc(Cl)cc2)cc1,14,-10,41*,6,-6,17,26
Nc1ccc2c(c1)C/C(=C/c1ccco1)C2=O,4,-40,-387,-8,41,-3,·
O=C1Nc2ccc(Br)cc2C12NNc1ccccc1O2 (stereo unspecified),16,-36,43*,9,20,-14,18
O=C(CCl)Nc1cccc(S(=O)(=O)NC2=NCCC2)c1,22,-6,46*,-2,21,-3,10
COc1ccc(Br)cc1C1CC(=O)N2CN(Cc3ccccc3)CSC2=C1C#N (stereo unspecified),-3,16,68*,19,-11,31,1
CC(=O)N1N=C(c2ccc(C)cc2)OC1c1ccc(C)cc1 (stereo unspecified),13,46,5,20,-10,3,·
COc1c(O)cc(O)c2c(=O)cc(-c3ccccc3)oc12,·,8,69*,-3,14,4,21
O=C1Cc2ccccc2C(=O)N1,·,·,81*,·,2,·,84*
O=C(Cn1c(=O)n(CCC(=O)N2CCc3ccccc3C2)c(=O)c2ccccc21)NCC1CCCO1 (stereo unspecified),5,·,62*,·,-12,·,16
S=C(Nc1ccc2c(c1)OCO2)Nc1ccc2c(c1)OCO2,8,37,53*,7,8,5,21
CCCCn1c(SCC(=O)NC2CCCC2)nnc1-c1ccco1,·,0,8,3,-19,2,·
Cc1ccccc1C(=O)Nc1ccc2c(c1)CCCN2C(=O)c1cccs1,·,45,13,31,35,38,·
O=C(N/C(=C/c1ccccc1Cl)C(=O)N1CCCCC1)c1ccco1,·,-10,-2,14,-3,-5,·
CNc1nc(Oc2ccc(=O)n(C)n2)nc(N2CCOCC2)n1,11,11,44*,5,0,1,1
CCC(=O)NC(=S)Nc1ccc(NC(=O)c2ccc([N+](=O)[O-])cc2Cl)cc1,-4,5,43*,1,-4,7,8
CCN(CC)C(c1ccc(F)cc1)c1nnnn1CC1CCCO1 (stereo unspecified),2,-1,45*,0,3,7,-13
Cc1ccc(S(=O)(=O)NCC2CCCO2)cc1[N+](=O)[O-] (stereo unspecified),18,0,45*,-11,-4,-14,7
COc1ccc(S(=O)(=O)N2CCN(Cc3c[nH]c4ccccc34)CC2)cc1,11,15,24,-1,-8,1,·
CCOC(=O)C(/C=C(\C#N)C(=O)OCC)=C(/N)N1CCN(c2ccc(Cl)cc2)CC1,3,-7,46*,7,3,-3,23
O=[N+]([O-])c1c(Nc2ccccc2O)cc(Cl)c2nonc12,·,12,42*,-5,71*,-4,12
CCOc1ncccc1C(=O)OCc1csc(CC(=O)Nc2ccccc2C)n1,·,-16,-1,5,-3,-12,·
CC(OC(=O)C1CC1)C(=O)Nc1cc(Cl)cc(Cl)c1 (stereo unspecified),·,-4,2,-1,0,-3,·
CCc1nc2ccc(C(=O)Nc3cccc(C(C)=O)c3)cc2nc1CC,12,33,8,3,-1,5,·
SMILES,PPC-1+TRAIL kill,SENP6 inh,SENP8 block-1,SENP7 inh,TRAIL sens C8,SENP8 block-2,SENP8 conf
CC(=O)Nc1ccc(S(=O)(=O)N2CCN(C(=O)CCC3CCCC3)CC2)cc1,4,2,46*,-7,-15,-5,11
Cc1ccc(-c2ccc(C(=O)NCCCNC(=O)c3cnccn3)o2)cc1Cl,·,-16,-4,-3,-2,-8,·
COc1cc(O)c2c(=O)cc(-c3ccccc3)oc2c1,0,-11,53*,2,4,-10,5
O=C(NN=Cc1ccc(N2CCOCC2)s1)c1ccc([N+](=O)[O-])cc1,·,-2,43*,-5,23,-2,31
O=[N+]([O-])c1ccc(N2CCOCC2)cc1NCc1ccccc1,16,14,42*,3,0,3,9
CNC(=O)c1ccc(CN(C)C(=O)c2cccc(S(=O)(=O)N3CCc4ccccc4C3)c2)cc1,·,·,5,·,-19,·,·
O=C(NCc1ccc2c(c1)OCO2)c1ccc(CN2CCc3ccccc3C2)cc1,20,-17,42*,5,-2,0,13
CC1CC(=O)Nc2cc([N+](=O)[O-])ccc2N1 (stereo unspecified),20,-8,44*,3,4,1,30
CCN(C(=O)COC(=O)c1cccnc1SC)C1CCS(=O)(=O)C1 (stereo unspecified),39,1,13,-6,-9,-4,·
O=C(CCC(=O)Nc1ccccc1Cl)NN=C1CCCC1,·,-7,9,-5,-4,-10,·
O=C(Cc1ccc(Cl)cc1)Nc1ccccc1Sc1ccccc1,0,-6,7,-6,19,2,·
CC1Cc2ccccc2N1C(=O)COC(=O)c1ccc([N+](=O)[O-])o1 (stereo unspecified),·,26,42*,18,26,4,80*
COc1ccc(-n2c(N)c(C(=O)NCc3ccco3)c3nc4ccccc4nc32)c(OC)c1,0,32,-402,9,-9,9,·
O=[N+]([O-])c1c(Nc2ccc(O)cc2)cc(N2CCOCC2)c2nonc12,10,-13,49*,3,15,-3,29
Cc1onc(-c2c(Cl)cccc2Cl)c1C(=O)N=S(C)(=O)c1ccccc1 (stereo unspecified),-10,-7,41*,2,2,-4,8
CC(=O)c1cccc(NC(=O)C(C)OC(=O)/C=C/c2cccs2)c1 (stereo unspecified),·,-2,4,-6,3,3,·
CN(C)C=Nc1nonc1N,11,-19,45*,-7,0,-7,2
Cc1noc(C)c1S(=O)(=O)N1CCC(C(=O)NCCN2CCC(C)CC2)CC1,3,-15,41*,-2,-5,-1,12
